Counter-ions that a name gives are not always drawn.
Tested on: LOC_OS03G12390-cb001
Experiment: thermal shift delta Tm vs DMSO control; higher = stronger stabilization (binding)
Settings: 12.5 µM; protein concentration 2 µM
Method in brief: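 The melting temperature shift given here is a triplicate mean, measured against protein that received only DMSO. Melting temperatures came from Boltzmann fits of differential scanning fluorimetry data on E. coli-expressed, purified rice kinase domain constructs. Each 19.5 μl well contained 2 μM kinase, 100 mM potassium phosphate pH 7.5, 150 mM NaCl, 10% glycerol, 5 × SYPRO Orange and compound in DMSO. Plates were scanned from 25°C to 95°C at 0.05°C/s.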

Row | Compound | thermal shift delta Tm [°C]
1 | CCn1c(=O)c(-c2ccc(-c3cncs3)cc2Cl)cc2cnc(Nc3ccc(N4CCN(C)CC4)cc3)nc21 | -0.41
2 | CNC(=O)c1cccc(-c2ccc3c(N4CCOC[C@@H]4C)nc(N4CCOC[C@@H]4C)nc3n2)c1 [Vistusertib (AZD2014)] | -0.33
3 | CC(C)S(=O)(=O)c1ccc2nccc(Nc3ccc4scnc4c3)c2c1 | 0.9
4 | Cn1cc(-c2ccc3ncc(Cc4ccc5ncccc5c4)n3n2)cn1 | -0.22
5 | N#Cc1ccc2ncnc(NCCc3ccccc3)c2c1 [Senexin A] | 1.84
6 | O=C1NC(=O)/C(=C/c2ccc3nccc(-c4ccncc4)c3c2)S1 | 2.47
7 | Cn1cnc2c(F)c(Nc3ccc(Br)cc3F)c(C(=O)NOCCO)cc21 | 0.19
8 | Cc1cc(Nc2ncc(Cl)c(Nc3ccccc3S(=O)(=O)C(C)C)n2)c(OC(C)C)cc1C1CCNCC1 [Ceritinib (LDK378)] | 2.72
9 | Cc1nc2ccc(-n3ncc(C(=O)c4cc5ccccc5[nH]4)c3N)cc2[nH]1 | 1.25
10 | C=C[C@@](C)(/C=C/c1ccc(O)cc1)CCC=C(C)C [Bakuchiol] | -0.13
11 | C=CC(=O)Nc1cccc(Nc2nc(Nc3ccc(N4CCN(C(C)=O)CC4)cc3OC)ncc2C(F)(F)F)c1 [Rociletinib (CO-1686, AVL-301)] | 11.1
12 | CCCS(=O)(=O)Nc1ccc(F)c(C(=O)c2c[nH]c3ncc(-c4ccc(Cl)cc4)cc23)c1F [Vemurafenib (PLX4032, RG7204)] | 4.44
13 | COc1cc(OC)c(C=C2C(=O)Nc3ccccc32)c(OC)c1 | -0.35
14 | CCN(CC)CCCC(C)Nc1nc(C)cc(Nc2ccc3nc(C)cc(N)c3c2)n1 (centres undefined) | -0.21
15 | CN1CC(O)C2=C/C(=N/NC(N)=O)C(=O)C=C21 (centres undefined) [Carbazochrome] | 0.05
16 | Cc1cc(Nc2cc(N3CCN(C)CC3)nc(/C=C/c3ccccc3)n2)n[nH]1 | 4.05
17 | Cc1ccc(NC(=O)Nc2cc(C(F)(F)F)ccc2F)cc1Nc1ccc2c(c1)NC(=O)/C2=C\c1ccc[nH]1 | 1.34

Row | Compound | thermal shift delta Tm [°C]
18 | CO[C@H]1C[C@@H]2CC[C@@H](C)[C@@](O)(O2)C(=O)C(=O)N2CCCC[C@H]2C(=O)O[C@H]([C@H](C)C[C@@H]2CC[C@@H](O)[C@H](OC)C2)CC(=O)[C@H](C)/C=C(\C)[C@@H](O)[C@@H](OC)C(=O)[C@H](C)C[C@H](C)/C=C/C=C/C=C/1C [Rapamycin (Sirolimus)] | 0.3
19 | C[S+]([O-])c1ccc(-c2nc(-c3ccc(F)cc3)c(-c3ccncc3)[nH]2)cc1 (centres undefined) | 0.78
20 | CO[C@H]1CC[C@H](N2C(=O)CNc3ncc(-c4ccc(C(C)(C)O)nc4)nc32)CC1 | -0.22
21 | O=C(Nc1ccccc1C(=O)NC1CCCCNC1=O)c1cc2ccccc2s1 (centres undefined) | -0.24
22 | CCN1CCN(Cc2ccc(-c3cc4c(N[C@H](C)c5ccccc5)ncnc4[nH]3)cc2)CC1 | 1.63
23 | Cc1cnc(NC(=O)Nc2cc(Br)c(C)cc2OC[C@@H]2CNCCO2)cn1 | 0.98
24 | Cc1ccc(NC(=O)c2ccc(CN3CCN(C)CC3)cc2)cc1Nc1nccc(-c2cccnc2)n1 [Imatinib Mesylate (STI571)] | 0.88
25 | NC(=O)c1ccc(N(C(N)=O)c2c(F)cccc2F)nc1-c1ccc(F)cc1F | -0.04
26 | Cc1nc(-c2cn3c(n2)-c2ccc(-c4cnn(C(C)(C)C(N)=O)c4)cc2OCC3)n(C(C)C)n1 [Taselisib (GDC 0032)] | -0.31
27 | COc1cc(N2CCC(N(C)C)CC2)ccc1Nc1ncc(Cl)c(Nc2ccccc2P(C)(C)=O)n1 | 10.9
28 | COc1cc2c(Nc3ccc(NC(=O)c4ccccc4)cc3)ncnc2cc1OCCCN1CCOCC1 | 0.43
29 | CNC(=O)c1cc(Oc2ccc(NC(=O)Nc3cc(C(C)(C)C)nn3-c3ccc4ncccc4c3)c(F)c2)ccn1 [Rebastinib (DCC-2036)] | 5.55
30 | CC(C)(CO)n1cc(C(=O)c2cncc(NC(=O)Cc3ccc(Cl)cn3)c2)c2cnc(N)nc21 | 0.3
31 | CS(=O)(=O)N1CCN(Cc2cc3nc(-c4cccc5[nH]ncc45)nc(N4CCOCC4)c3s2)CC1 [Pictilisib (GDC-0941)] | 0.14
32 | C[C@@H]1COC(Nc2ccc3ncnc(Nc4ccc(OCc5nccs5)c(Cl)c4)c3c2)=N1 [Varlitinib] | 0.13
33 | COc1cc(Nc2ncc(F)c(Nc3ccc4c(n3)NC(=O)C(C)(C)O4)n2)cc(OC)c1OC | 9.67
34 | CC(C)n1nc(-c2ccc3oc(N)nc3c2)c2c(N)ncnc21 | 0.67

Reference: the supplement of paper PMC9694430
